Reference: PubChem BioAssay
Activity calls are given as the source filed them. Unless noted, how the calls were made is not given here.

What was measured:
[1] = compounds binding Alexa647 anti-His antibody – biochemical, small-molecule microarray, 635 nm fluorescence, artefact control for SMM control protein annotation, primary screen (AID 1128); settings: higher = more signal;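 further: score merges feature fluorescence with signal-to-noise for each printed compound spot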
[2] = tested on: Human papillomavirus type 1a E7 protein (residues 1-88); experiment: HPV1a E7 small-molecule binders, primary screen, biochemical, small-molecule microarray, residues 1-88, 635 nm (AID 1129); settings: small-molecule microarray binding, fluorescence 635 nm; higher = more signal
[3] = biological target: Focal adhesion kinase 1 (Homo sapiens) (UniProt Q05397); experiment: PTK2 protein binding on printed compound slides – biochemical, small-molecule microarray, 635/667 nm fluorescence, BSA, DTT, primary screen (AID 1130); settings: 635 nm fluorescence, higher = more signal;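 further: composite of spot emission at 667 nm and signal to noise over triplicate slides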
Focal adhesion kinase 1 (Homo sapiens), sequence (Q05397 whole entry, looked up): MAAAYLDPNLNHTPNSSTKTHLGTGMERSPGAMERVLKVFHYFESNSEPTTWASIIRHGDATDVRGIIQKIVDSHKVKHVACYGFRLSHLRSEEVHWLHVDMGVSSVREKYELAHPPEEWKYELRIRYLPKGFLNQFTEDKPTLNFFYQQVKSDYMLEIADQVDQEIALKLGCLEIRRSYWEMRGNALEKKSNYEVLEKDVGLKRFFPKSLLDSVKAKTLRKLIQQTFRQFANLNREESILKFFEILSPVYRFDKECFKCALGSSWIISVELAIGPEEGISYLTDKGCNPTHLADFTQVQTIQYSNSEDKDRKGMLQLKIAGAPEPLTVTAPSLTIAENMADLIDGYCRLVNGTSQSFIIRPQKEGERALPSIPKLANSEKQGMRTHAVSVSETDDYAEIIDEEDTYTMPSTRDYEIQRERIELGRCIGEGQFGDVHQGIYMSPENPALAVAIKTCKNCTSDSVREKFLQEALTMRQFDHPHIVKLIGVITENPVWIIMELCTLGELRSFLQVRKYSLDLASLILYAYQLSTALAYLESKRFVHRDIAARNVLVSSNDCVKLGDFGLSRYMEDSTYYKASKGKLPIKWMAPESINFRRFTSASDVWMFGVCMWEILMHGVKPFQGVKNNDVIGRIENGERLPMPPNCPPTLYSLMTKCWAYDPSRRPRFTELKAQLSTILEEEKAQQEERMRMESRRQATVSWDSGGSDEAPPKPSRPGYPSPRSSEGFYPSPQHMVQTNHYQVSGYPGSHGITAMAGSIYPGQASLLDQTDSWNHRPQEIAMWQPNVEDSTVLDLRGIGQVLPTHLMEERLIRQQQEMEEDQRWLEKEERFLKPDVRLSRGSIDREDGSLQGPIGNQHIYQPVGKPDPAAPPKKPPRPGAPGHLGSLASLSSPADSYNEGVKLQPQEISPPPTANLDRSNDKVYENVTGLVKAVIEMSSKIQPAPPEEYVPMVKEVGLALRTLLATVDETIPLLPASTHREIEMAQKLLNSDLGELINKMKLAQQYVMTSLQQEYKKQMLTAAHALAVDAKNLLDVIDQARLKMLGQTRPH

[4] = tested on: Fibrinogen (Alexa647-labelled); experiment: Alexa647-fibrinogen binding to printed small molecules – biochemical, small-molecule microarray, 635/667 nm fluorescence, artefact control for SMM control-protein annotation, profiling panel (AID 1131); settings: fibrinogen-A647 binding fluorescence, higher = more signal;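 further: z-score merges 667 nm fluorescence with per-spot signal-to-noise over triplicate slides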
[5] = biological target: Follistatin (Homo sapiens) (UniProt P19883); experiment: FST protein binding to printed compounds – biochemical, small-molecule microarray, 635/667 nm fluorescence, primary screen (AID 1132); settings: 635 nm fluorescence, higher = more signal
Follistatin (Homo sapiens), sequence (P19883 whole entry, looked up): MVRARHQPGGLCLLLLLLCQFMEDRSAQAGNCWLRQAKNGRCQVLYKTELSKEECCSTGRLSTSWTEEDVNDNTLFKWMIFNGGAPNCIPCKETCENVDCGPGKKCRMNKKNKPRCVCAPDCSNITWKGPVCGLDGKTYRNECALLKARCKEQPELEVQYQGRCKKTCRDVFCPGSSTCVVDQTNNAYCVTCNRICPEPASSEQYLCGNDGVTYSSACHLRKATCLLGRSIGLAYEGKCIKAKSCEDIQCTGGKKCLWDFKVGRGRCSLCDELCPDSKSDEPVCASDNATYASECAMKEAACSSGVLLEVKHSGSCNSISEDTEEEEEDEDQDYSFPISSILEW

[6] = biological target: Fibroblast growth factor 2 (Homo sapiens) (UniProt P09038); experiment: basic fibroblast growth factor binding to printed compounds – biochemical, small-molecule microarray, 635/667 nm fluorescence, primary screen (AID 1133); settings: FGF2, fluorescence 635/667, higher = more signal
Fibroblast growth factor 2 (Homo sapiens), sequence (P09038 whole entry, looked up): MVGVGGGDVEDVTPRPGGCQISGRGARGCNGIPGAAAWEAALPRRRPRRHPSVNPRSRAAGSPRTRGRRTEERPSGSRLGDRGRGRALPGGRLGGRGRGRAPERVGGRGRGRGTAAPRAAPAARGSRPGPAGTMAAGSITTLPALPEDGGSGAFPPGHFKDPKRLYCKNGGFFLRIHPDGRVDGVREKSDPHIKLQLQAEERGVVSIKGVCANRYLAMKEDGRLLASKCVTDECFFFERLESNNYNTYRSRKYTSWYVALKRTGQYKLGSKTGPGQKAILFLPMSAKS

[7] = JC-1 mitochondrial potential readout, lung cancer cells – cell-based, A549, JC-1 fluorescence, basal, 24 h, 100 nL, profiling panel (AID 1138); settings: higher = more signal;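 further: A549 lung adenocarcinoma cells under basal conditions with no added stimulus; test concentration not given here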
[8] = tested on: Lefty1; experiment: Lefty1 protein binding to printed compounds – biochemical, small-molecule microarray, 635/667 nm fluorescence, primary screen (AID 1139); settings: fluorescence 635/667, higher = more signal
[9] = tested on: wheat germ agglutinin (Triticum aestivum), Alexa647-labelled; experiment: Alexa647-WGA lectin binding to printed small molecules – biochemical, small-molecule microarray, 635/667 nm fluorescence, artefact control for SMM control-protein annotation, profiling panel (AID 1140); settings: WGA-A647 binding, 635 nm fluorescence, higher = more signal;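 further: score merges 667 nm feature emission with signal to noise over triplicate slides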
[10] = biological target: Luciferin 4-monooxygenase (Photinus pyralis) (UniProt P08659); experiment: inhibition of purified Photinus pyralis luciferase – biochemical, luminescence, purified enzyme, 2006 set, primary screen (AID 1141); settings: purified firefly luciferase, SteadyGlo luminescence, 30 min; higher = more signal, called active from +8 up or from −8 down;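 further: cell-free assay with purified firefly luciferase at 100 ng per well in PBS; test concentration not given here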
Luciferin 4-monooxygenase (Photinus pyralis), sequence (P08659 whole entry, looked up): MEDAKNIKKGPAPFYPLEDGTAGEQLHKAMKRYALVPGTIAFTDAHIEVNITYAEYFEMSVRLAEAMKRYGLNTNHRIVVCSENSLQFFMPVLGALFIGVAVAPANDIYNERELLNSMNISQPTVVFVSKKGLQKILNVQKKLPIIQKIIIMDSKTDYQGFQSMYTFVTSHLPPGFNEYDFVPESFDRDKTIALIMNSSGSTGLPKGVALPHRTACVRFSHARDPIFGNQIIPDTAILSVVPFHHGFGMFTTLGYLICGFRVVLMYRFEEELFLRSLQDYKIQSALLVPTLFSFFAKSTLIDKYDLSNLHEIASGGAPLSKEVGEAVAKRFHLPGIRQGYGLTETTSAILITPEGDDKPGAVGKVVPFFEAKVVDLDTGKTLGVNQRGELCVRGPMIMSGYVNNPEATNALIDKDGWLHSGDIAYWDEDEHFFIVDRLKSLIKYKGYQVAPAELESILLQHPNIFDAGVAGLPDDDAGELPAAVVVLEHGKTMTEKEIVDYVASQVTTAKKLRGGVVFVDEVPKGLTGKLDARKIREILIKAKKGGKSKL

[11] = tested on: Wnt5a (protein binding on small-molecule microarray); experiment: small molecules binding Wnt5a protein – biophysical, small-molecule microarray, 635/667 nm fluorescence, primary screen (AID 1142); settings: 635 nm fluorescence, higher = more signal;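 further: fluorescence read at 667 nm with signal to noise per printed feature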
[12] = ATP-based viability of Huh7 replicon cells – cell-based, CellTiter-Glo luminescence, basal, 48 h, cytotoxicity control for HCV replication inhibitor project, primary screen (AID 1143); settings: higher = more signal, called active from +8 up or from −8 down;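 further: Huh7 hepatoma cells carrying a hepatitis C replication reporter with no stimulus; test concentration not given here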
[13] = Pseudomonas biofilm growth suppression – PAO1 strain, BacTiter-Glo luminescence, LB-PBS, primary screen (AID 1144); settings: P. aeruginosa PAO1 biofilm, 12 h, higher = more signal
[14] = basal CRE-LacZ reporter activity in PC12 – cell-based, unstimulated, primary screen (AID 1145); settings: no forskolin, luminescence, 4.5 h, higher = more signal, called active from +8 up or from −8 down
[15] = forskolin-driven CRE-LacZ activity in PC12 – cell-based, CRE-LacZ reporter, forskolin-stimulated, primary screen (AID 1146); settings: luminescence, 4.5 h, higher = more signal, called active from +8 up or from −8 down;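 further: PC12 cells with 6xCRE LacZ reporter stimulated by forskolin 10 µM; beta-galactosidase reporter signal reflecting CREB driven transcription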
[16] = biological target: Streptavidin (Streptomyces avidinii) (UniProt P22629); experiment: compounds binding control protein streptavidin – biophysical, small-molecule microarray, 635/667 nm fluorescence, artefact control for SMM compound annotation, primary screen (AID 1147); settings: higher = more signal;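 further: signal reflects streptavidin binding to arrayed compounds as a control protein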
Streptavidin (Streptomyces avidinii), sequence (P22629 whole entry, looked up): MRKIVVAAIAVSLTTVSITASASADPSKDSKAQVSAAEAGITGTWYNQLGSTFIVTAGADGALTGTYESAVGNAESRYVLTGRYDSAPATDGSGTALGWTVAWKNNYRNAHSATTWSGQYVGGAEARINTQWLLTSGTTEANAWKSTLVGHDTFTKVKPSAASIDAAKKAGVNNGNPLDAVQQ

[17] = probe aInhba binding on compound microarray – biochemical, small-molecule microarray, 635/667 nm fluorescence, primary screen (AID 1148); settings: higher = more signal;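 further: score merges 667nm spot fluorescence with signal-to-noise for antibody binding to printed compounds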
[18] = biological target: Torsin-1A (Homo sapiens) (UniProt O14656); experiment: TOR1A wild-type binding on microarray – cell lysate, small-molecule microarray, lysate, 635/667 nm, primary screen (AID 1149); settings: COS7 hTOR1A-WT lysate, 635 nm fluorescence, higher = more signal
Torsin-1A (Homo sapiens), sequence (O14656 whole entry, looked up): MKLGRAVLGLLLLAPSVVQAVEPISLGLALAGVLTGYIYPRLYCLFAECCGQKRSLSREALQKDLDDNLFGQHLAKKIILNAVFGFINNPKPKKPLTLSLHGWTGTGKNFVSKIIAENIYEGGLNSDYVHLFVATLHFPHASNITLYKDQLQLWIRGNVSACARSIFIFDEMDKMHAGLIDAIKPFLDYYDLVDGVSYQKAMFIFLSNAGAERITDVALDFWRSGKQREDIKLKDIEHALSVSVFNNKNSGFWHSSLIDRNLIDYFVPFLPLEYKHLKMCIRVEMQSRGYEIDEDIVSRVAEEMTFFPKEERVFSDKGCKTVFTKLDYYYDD

[19] = biological target: Torsin-1A (Homo sapiens) (UniProt O14656); experiment: torsin A mutant lysate binding on microarrays – cell lysate, small-molecule microarray, COS7 lysate, 635/667 nm fluorescence, primary screen (AID 1150); settings: COS7 hTOR1A mutant lysate, 635 nm fluorescence, higher = more signal;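 further: score pools 667 nm emission and signal to noise measuring lysate protein binding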
[20] = tested on: Sonic hedgehog protein (Shh); experiment: Sonic hedgehog microarray binding compounds – biochemical, small-molecule microarray, 635/667 nm fluorescence, primary screen (AID 1151); settings: 635 nm fluorescence, higher = more signal;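 further: Shh protein binding to compounds spotted on small-molecule microarray slides; score combines spot fluorescence intensity with signal-to-noise across triplicate slides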

SMILES	composite z-score [1]	composite z-score [2]	composite z-score [3]	composite z-score [4]	composite z-score [5]	composite z-score [6]	z-score [7]	composite z-score [8]	composite z-score [9]	z-score [10]	composite z-score [11]	z-score [12]	z-score [13]	z-score [14]	z-score [15]	composite z-score [16]	composite z-score [17]	composite z-score [18]	composite z-score [19]	composite z-score [20]
C=CC[C@@H]1C=C[C@H](ON=C[C@@H](NS(=O)(=O)c2ccc(C)cc2)[C@H](C)C=CCC(=O)OC)[C@@H](CO)O1	1.34	-0.205	-0.0954	-0.193	0.774	0.349	-0.0376	0.625	0.511	1.18 (inactive)	-0.116	0.182 (inactive)	1.33 (inactive)	0.848 (inactive)	0.983 (inactive)	-0.407	0.138	0.359	0.634	0.416
CC(=O)OC[C@H]1O[C@@H](ON=C(C)C)[C@H](OC(C)=O)[C@@H](OC(C)=O)[C@@H]1OC(C)=O	0.759	-1.41	-0.242	-0.515	-1.27	-0.109	-0.191	-1.03	-0.88	0.316 (inactive)	0.47	0.238 (inactive)	-0.291 (inactive)	0.499 (inactive)	0.101 (inactive)	-1.26	-0.0695	0.456	0.188	-0.856
C[C@@H]1C=CCC(=O)OC[C@H](C)C(=O)N[C@@H](Cc2ccccc2)C(=O)OC1	-0.044	-0.203	-0.0171	0.0608	0.927	0.589	-0.00638	0.432	0.0031	-0.0028 (inactive)	0.033	-3.11 (inactive)	-1.23 (inactive)	1.43 (inactive)	-0.846 (inactive)	-0.0535	-0.0736	0.519	0.59	0.638
CO[C@@H]1C=CCC(=O)N[C@@H](C)C(=O)OC[C@@H](OC)[C@H](C)C=CCC(=O)OC[C@H]1C	0.207	-0.724	-0.397	-0.556	1.39	0.615	1.04	1.59	-0.87	-0.461 (inactive)	0.552	-0.0206 (inactive)	0.457 (inactive)	0.876 (inactive)	-0.384 (inactive)	-0.477	-0.157	2.58	2.21	2.06
CC(=O)OC[C@H]1O[C@H](CC=NOC[C@@H](O)[C@H]2O[C@@H]3OC(C)(C)O[C@@H]3[C@H]2O)C=C[C@@H]1OC(C)=O	0.638	0.702	0.15	0.727	0.209	0.583	-0.325	0.385	-0.0993	0.94 (inactive)	0.0795	0.165 (inactive)	-0.0289 (inactive)	-1.3 (inactive)	-0.521 (inactive)	0.168	-0.152	-0.197	0.071	-0.0919
